From PubChem BioAssay (Tox21) come the findings set out here.

Several values for one entry are separate records, joined by “and”; a condition that tells them apart may be missing. Equal values may be shown once. Results filed as inconclusive are left out. The source holds several records for some structures; these can differ, active in one and inactive in another. Activity calls are given as the source filed them. Unless noted, calls come from the whole dose curve; as a rule, active = well fitted curve in the direction sought with a large enough effect in the repeat runs; inconclusive = weak or mixed curves; inactive = no such curve, though single readings can be large; an effect the other way counts as inactive or inconclusive.

Assay [1] in a line: qHTS assay to identify small molecule antagonists of the estrogen receptor alpha (ER-alpha) signaling pathway using the BG1 cell line in the presence of 0.1 nM 17-beta-estradiol - cell viability counter screen (AID 1259241). Note: nearly all actives have a fitted effect of over 40% in size. The essentials: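 VM7Luc4E2 cells (endogenous ER-alpha, 4×ERE-luciferase), hormone-starved 5 days in charcoal-stripped FBS, were treated with compounds plus 0.1 nM 17beta-estradiol for 22 hr at 37C; viability read in same wells as CellTiter-Fluor live-cell protease fluorescence.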
A general note: qHTS replaces the single test concentration by a dilution series.

The nature of assay [2]: qHTS assay to identify small molecule antagonists of the androgen receptor (AR) signaling pathway using the MDA cell line in the presence of 0.5 nM R1881 - cell viability counter screen (AID 1259242). Note: nearly all actives have a fitted effect of over 45% in size. Note: potency is the fitted concentration of half-maximal effect. The essentials: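 qHTS format. MDA-kb2 (MMTV-luc, AR/GR responsive) + cpd + 0.5 nM R1881 final, 16 hr 37C/0% CO2 → CellTiter-Fluor 30 min → fluorescence intensity.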
Assay [3] concerns the target Androgen receptor (Homo sapiens) (UniProt P10275). Briefly: qHTS assay to identify small molecule antagonists of the androgen receptor (AR) signaling pathway using the MDA cell line in the presence of 0.5 nM R1881 (AID 1259243). Note: nearly all actives have a fitted effect of over 50% in size. Note: potency is the fitted concentration of half-maximal effect. A digest of the protocol:
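Antagonist mode quantitative HTS in MDA-kb2 MMTV-luciferase cells, agonist R1881 at 0.5 nM final, 16 hr exposure at 37C and 0% CO2, luminescent detection.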

Assay [4] concerns the target Estrogen receptor (Homo sapiens) (UniProt P03372). Briefly: qHTS assay to identify small molecule antagonists of the estrogen receptor alpha (ER-alpha) signaling pathway using the BG1 cell line in the presence of 0.1 nM 17-beta-estradiol (AID 1259244). Note: nearly all actives have a fitted effect of over 50% in size. The essentials:
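Reporter is a stably transfected luciferase under four estrogen responsive elements in VM7Luc4E2 cells expressing native full-length ER-alpha; inhibition of 0.1 nM (final) 17beta-estradiol-driven signal over 22 h is read by luminescence.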

The nature of assay [5]: qHTS assay to identify small molecule HDAC inhibitors (AID 1259364).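 Note: wild-type HCT-116 cells with endogenous class I/II HDAC activity; top concentration of the series differs between compounds; nearly all actives have a fitted effect of over 45% in size.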 The essentials: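 Quantitative high-throughput format: overnight-seeded HCT-116 cells got compounds for 2 hr at 37C; HDAC-Glo I/II reagent added, 30 min RT, luminescence measured.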
Assay [6] in a line: qHTS assay to identify small molecule HDAC inhibitors - cell viability counter screen (AID 1259365). Note: series mostly up to about 92 µM; nearly all actives have a fitted effect of over 50% in size. A digest of the protocol: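 Wild-type HCT-116 cells were seeded at 1,500 per well, incubated overnight at 37 C, then exposed to compounds in DMSO for 2hr. Viability was read by CellTiter-Glo luminescence after 30min at room temperature.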
A short description of assay [7]: qHTS assay to identify small molecule agonists of the sonic hedgehog signaling (Shh) pathway - cell viability counter screen (AID 1259366). Note: nearly all actives have a fitted effect of over 50% in size. Note: potency is the fitted concentration of half-maximal effect. The essentials:
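NIH/3T3-derived 3T3 Gli1-Luc cells (stable Gli1-responsive firefly luciferase reporter) were seeded, rested 4 hr at 37 C/5% CO2, then exposed to compounds in DMSO for 24 hr; viability was read by CellTiter-Fluor fluorescence in the same wells.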

Assay [8] is described as follows: qHTS assay to identify small molecule antagonists of the sonic hedgehog signaling (Shh) pathway - cell viability counter screen (AID 1259367). Note: nearly all actives have a fitted effect of over 55% in size. Note: potency is the fitted concentration of half-maximal effect. The essentials: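 Viability was read by CellTiter-Fluor fluorescence in the same wells, reagent added 23 hr into compound treatment and incubated 1 hr at 37C. The 3T3 Gli1-Luc reporter cells (2,000/well) received conditioned medium after compound and ran 24 hr.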

A short description of assay [9]: qHTS assay to identify small molecule agonists of the sonic hedgehog signaling (Shh) pathway (AID 1259368; calls by dose curve; note: series mostly up to about 92 µM; nearly all actives have a fitted effect of over 15% in size). The essentials: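 Quantitative high-throughput format using a Gli1-driven firefly luciferase reporter line derived from NIH/3T3 cells. After a 24 hr compound treatment at 37 C and 5% CO2, luminescence reported Gli1 response element activity.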
The nature of assay [10]: qHTS assay to identify small molecule agonists of the androgen receptor (AR) signaling pathway in the presence of an antagonist - cell viability counter screen (AID 1259379). Note: nearly all actives have a fitted effect of over 25% in size. Note: potency is the fitted concentration of half-maximal effect. The essentials: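 Nilutamide-containing (3.0uM final) MDA-kb2 cultures, 3,000 cells/well, were treated with compounds across 15 concentrations. After 16 hr at 37C with no CO2, cell viability was determined by CellTiter-Fluor fluorescence in the luciferase assay wells.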

The nature of assay [11]: qHTS assay to identify small molecule antagonists of the estrogen receptor beta (ER-beta) signaling pathway - cell viability counter screen (AID 1259382). Note: nearly all actives have a fitted effect of over 55% in size. Note: potency is the fitted concentration of half-maximal effect. A digest of the protocol:
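Viability is scored by CellTiter-Glo luminescence (30 min, room temperature) in ER-beta-UAS-bla HEK293T wells already read for reporter fluorescence. Compound exposure lasts 16 hr at 37C alongside 1nM 17-beta-estradiol in charcoal-stripped serum medium.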

Assay [12] addresses Estrogen receptor (Homo sapiens) (UniProt P03372). Briefly: qHTS assay to identify small molecule agonists of the estrogen receptor alpha (ER-alpha) signaling pathway in the presence of an antagonist (AID 1259383; calls by dose curve; note: top concentration of the series differs between compounds; nearly all actives have a fitted effect of over 15% in size). A digest of the protocol:
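Readout was ERE-driven luciferase luminescence in VM7Luc4E2 cells, which express full-length ER-alpha endogenously. Compounds were tested at 15 concentrations for 22hr alongside 10.0nM ICI-182,780 (final concentration).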

Assay [13] is described as follows: qHTS assay to identify small molecule agonists or antagonists of the thyroid stimulating hormone receptor (TSHR) signaling pathway - wild type cell line counter screen (AID 1259384; calls by dose curve). A digest of the protocol:
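Counter screen in untransfected Hek293: compounds (15-point titration, triplicate) plus phosphodiesterase inhibitor Ro20-1724 added after 18 h plating; 30 min RT. Intracellular cAMP via competitive d2/cryptate immunoassay, 1 h incubation.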

For assay [14], the target named is Thyrotropin receptor (Homo sapiens) (UniProt P16473). Briefly: qHTS assay to identify small molecule antagonists of the thyroid stimulating hormone receptor (TSHR) signaling pathway (AID 1259385; calls by dose curve; note: nearly all actives have a fitted effect of over 20% in size). The essentials: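 Antagonist mode: compound-treated TSHR-expressing HEK293 cells were stimulated with 1.5 ng/mL TSH (final) in presence of Ro20-1724 for 30 min at RT. HTRF cAMP detection after 1 h; each compound tested at 15 concentrations, triplicate.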
Chain of Thyrotropin receptor (Homo sapiens) (P16473 whole entry, looked up): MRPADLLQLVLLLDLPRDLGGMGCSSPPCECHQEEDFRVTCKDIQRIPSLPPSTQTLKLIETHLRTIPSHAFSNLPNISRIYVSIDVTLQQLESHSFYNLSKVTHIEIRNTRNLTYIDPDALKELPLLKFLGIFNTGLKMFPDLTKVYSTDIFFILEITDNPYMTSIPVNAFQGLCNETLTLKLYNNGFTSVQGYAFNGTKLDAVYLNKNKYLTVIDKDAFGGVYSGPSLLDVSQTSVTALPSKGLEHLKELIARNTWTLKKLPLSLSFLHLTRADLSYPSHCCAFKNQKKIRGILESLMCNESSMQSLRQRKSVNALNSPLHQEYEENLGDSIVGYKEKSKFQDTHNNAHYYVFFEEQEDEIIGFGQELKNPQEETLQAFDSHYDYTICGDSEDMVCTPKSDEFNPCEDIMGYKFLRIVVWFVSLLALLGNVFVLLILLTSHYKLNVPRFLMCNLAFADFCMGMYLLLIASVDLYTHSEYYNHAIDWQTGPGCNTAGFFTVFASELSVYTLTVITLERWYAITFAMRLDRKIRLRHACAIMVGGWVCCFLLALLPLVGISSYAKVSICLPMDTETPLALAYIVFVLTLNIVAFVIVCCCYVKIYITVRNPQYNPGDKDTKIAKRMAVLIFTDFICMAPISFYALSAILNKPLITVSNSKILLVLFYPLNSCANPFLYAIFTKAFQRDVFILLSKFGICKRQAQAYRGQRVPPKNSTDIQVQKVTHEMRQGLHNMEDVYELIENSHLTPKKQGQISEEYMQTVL

Assay [15] in a line: qHTS assay to identify small molecule agonists of the estrogen receptor alpha (ER-alpha) signaling pathway in the presence of an antagonist - cell viability counter screen (AID 1259386).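 Note: series mostly up to about 92 µM; cells exposed to compounds for 22 h at 37 °C before the viability read; nearly all actives have a fitted effect of over 30% in size.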 The essentials:
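In this counter screen, compound effects on VM7Luc4E2 viability were tested in the presence of the antagonist ICI-182,780 at 10.0nM final. Compounds were dosed at 15 concentrations, exposure lasted 22hr, and the CellTiter-Fluor signal was read.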

The nature of assay [16]: qHTS assay to identify small molecule antagonists of the sonic hedgehog signaling (Shh) pathway (AID 1259369; calls by dose curve; note: nearly all actives have a fitted effect of over 45% in size; note: potency is the fitted concentration of half-maximal effect). The essentials: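 Stable Gli1-Luc reporter NIH/3T3 clone; quantitative HTS in stimulated mode with conditioned medium. Luminescence measured after 24hr compound treatment at 37 C.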
A short description of assay [17]: qHTS assay to identify small molecule agonists of the estrogen receptor beta (ER-beta) signaling pathway - cell viability counter screen (AID 1259380). Note: nearly all actives have a fitted effect of over 30% in size. Note: potency is the fitted concentration of half-maximal effect. A digest of the protocol:
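Steps: plate ER-beta-UAS-bla HEK293T cells, rest 6 hr; add compounds in DMSO; incubate 16 hr at 37C, 5% CO2; add FRET substrate 2 hr; add CellTiter-Glo, wait 30 min at room temperature; read luminescence.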

In assay [18] the target is Estrogen receptor beta (Homo sapiens) (UniProt Q92731). The assay is described as follows: qHTS assay to identify small molecule agonists of the estrogen receptor beta (ER-beta) signaling pathway (AID 1259377; active = well fitted activation curve with a large enough effect in the signal ratio in the repeat runs, not every such curve was filed as active; the % refers to the signal ratio; note: potency is the fitted concentration of half-maximal effect). The essentials: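 ER-beta-UAS-bla HEK293T (GripTite) cells carrying a UAS-driven beta-lactamase reporter, in medium with 2% charcoal-stripped FBS, were exposed to compounds for 16 hr at 37C; LiveBLAzer B/G FRET substrate was then added and fluorescence read after 2 hours at room temperature.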
Chain of Estrogen receptor beta (Homo sapiens) (Q92731 whole entry, looked up): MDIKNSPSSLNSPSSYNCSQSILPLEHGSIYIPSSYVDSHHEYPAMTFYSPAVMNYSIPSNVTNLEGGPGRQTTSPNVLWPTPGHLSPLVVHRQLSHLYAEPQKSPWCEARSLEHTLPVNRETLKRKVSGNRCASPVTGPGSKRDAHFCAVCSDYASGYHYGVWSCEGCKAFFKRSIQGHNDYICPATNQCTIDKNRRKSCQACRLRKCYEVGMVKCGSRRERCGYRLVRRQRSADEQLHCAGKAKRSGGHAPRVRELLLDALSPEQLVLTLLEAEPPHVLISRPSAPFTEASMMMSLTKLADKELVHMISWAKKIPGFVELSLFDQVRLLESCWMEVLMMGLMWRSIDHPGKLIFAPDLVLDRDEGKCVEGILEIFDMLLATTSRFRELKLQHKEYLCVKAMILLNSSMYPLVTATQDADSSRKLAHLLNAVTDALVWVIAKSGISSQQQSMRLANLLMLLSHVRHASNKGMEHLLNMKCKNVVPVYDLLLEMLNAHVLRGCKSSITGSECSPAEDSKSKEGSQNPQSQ

Chain of Estrogen receptor (Homo sapiens) (P03372 whole entry, looked up): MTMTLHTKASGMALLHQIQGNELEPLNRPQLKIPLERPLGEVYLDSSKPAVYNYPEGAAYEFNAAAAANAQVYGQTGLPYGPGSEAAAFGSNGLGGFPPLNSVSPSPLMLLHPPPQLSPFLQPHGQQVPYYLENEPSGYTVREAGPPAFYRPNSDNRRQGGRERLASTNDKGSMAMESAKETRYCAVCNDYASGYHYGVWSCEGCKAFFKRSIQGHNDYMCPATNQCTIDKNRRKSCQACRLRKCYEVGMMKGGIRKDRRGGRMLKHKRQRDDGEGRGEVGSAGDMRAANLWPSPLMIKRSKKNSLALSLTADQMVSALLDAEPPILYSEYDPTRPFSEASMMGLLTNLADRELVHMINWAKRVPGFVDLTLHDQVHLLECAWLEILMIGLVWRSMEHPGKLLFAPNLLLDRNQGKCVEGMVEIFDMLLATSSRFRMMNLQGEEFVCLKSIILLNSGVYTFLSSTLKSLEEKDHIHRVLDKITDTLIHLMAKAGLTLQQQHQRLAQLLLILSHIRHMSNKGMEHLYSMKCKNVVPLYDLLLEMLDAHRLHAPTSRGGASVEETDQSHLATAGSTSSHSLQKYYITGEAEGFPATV
Chain of Androgen receptor (Homo sapiens) (P10275 whole entry, looked up): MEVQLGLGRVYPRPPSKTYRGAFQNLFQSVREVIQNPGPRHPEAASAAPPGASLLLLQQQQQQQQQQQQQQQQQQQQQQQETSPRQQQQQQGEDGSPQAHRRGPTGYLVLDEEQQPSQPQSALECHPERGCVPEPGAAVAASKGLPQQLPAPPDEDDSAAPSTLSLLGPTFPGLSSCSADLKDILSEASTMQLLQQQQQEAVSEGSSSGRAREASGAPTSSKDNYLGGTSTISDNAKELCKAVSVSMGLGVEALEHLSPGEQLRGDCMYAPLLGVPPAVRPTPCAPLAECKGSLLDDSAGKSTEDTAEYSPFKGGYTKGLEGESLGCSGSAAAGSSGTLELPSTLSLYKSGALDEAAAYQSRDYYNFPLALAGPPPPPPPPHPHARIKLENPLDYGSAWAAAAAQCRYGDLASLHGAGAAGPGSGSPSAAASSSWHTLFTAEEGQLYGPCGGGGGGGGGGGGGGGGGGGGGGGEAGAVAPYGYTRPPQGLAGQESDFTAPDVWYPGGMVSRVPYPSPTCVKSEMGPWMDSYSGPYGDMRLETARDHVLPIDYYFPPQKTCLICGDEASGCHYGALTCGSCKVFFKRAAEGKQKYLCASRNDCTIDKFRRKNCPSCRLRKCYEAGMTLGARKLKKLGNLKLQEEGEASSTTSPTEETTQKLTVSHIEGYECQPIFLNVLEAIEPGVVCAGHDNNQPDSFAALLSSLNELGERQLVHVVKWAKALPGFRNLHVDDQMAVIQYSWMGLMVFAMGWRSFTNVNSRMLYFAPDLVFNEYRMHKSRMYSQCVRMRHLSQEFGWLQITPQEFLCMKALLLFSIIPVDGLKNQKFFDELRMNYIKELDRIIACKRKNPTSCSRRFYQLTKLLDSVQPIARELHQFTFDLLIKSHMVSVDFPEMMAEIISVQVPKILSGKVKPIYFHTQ

Turning to `CC#C[C@]1(O)CC[C@H]2[C@@H]3C[C@H](C)C4=CC(=O)CC[C@]4(C)[C@H]3CC[C@@]21C`, the Potency entry in assay [1], in assay [2], in assay [3], in [4], in assay [5] and in [6] was “inactive” each time. The Potency entry in assay [7], in [8], in assay [9], in [10], in assay [11] and in assay [12] was “inactive” each time. In addition, the Potency result in assay [13], in assay [14] and in assay [15] was “inactive” throughout.

`O=C1C(Cl)=C(Cl)C(=O)C(Cl)=C1Cl`: the Potency result in assay [1], in assay [4], in assay [5], in [6], in assay [9] and in [12] was “inactive” each time. The Potency in [2] was 48.4 µM (active); in [3] it was 27.2 µM (active) and 24.3 µM (active); in [7], 24.2 µM (active) and 24.3 µM (active); in [8], 60.9 µM (active) and 24.3 µM (active); in [16] it was 4.84 µM (active) and 12.2 µM (active); in assay [10] it was 60.9 µM (active) and inactive. For the same compound, the Potency was 60.9 µM (active) and 54.5 µM (active) in assay [17]; 60.9 µM (active) in [11].

In the case of `Cc1nn(-c2cc(NS(C)(=O)=O)c(Cl)cc2Cl)c(=O)n1C(F)F`, the Potency result in assay [1], in assay [2], in [3], in assay [5], in assay [6] and in assay [7] was “inactive” each time. Moreover, the Potency result in assay [8], in [9], in assay [16], in assay [17], in assay [11] and in assay [13] was “inactive” in each case. Also, the Potency entry in assay [14] and in [15] was “inactive” in each case.

With `N#Cc1c2ccccc2cc2ccccc12`, the Potency entry in [1], in assay [2], in [4], in assay [5], in assay [6] and in [9] was “inactive” throughout. For the same compound, the Potency result in [16], in assay [17], in [11], in [12], in assay [13] and in assay [14] was “inactive” in each case. Also, the Potency entry in [15] is “inactive”. In addition, the figures for the Potency in [3] and in assay [18] were 10.8 µM (active) and 21.6 µM (active), respectively.

`ClC1(Cl)C2(Cl)C3(Cl)C4(Cl)C(Cl)(Cl)C5(Cl)C3(Cl)C1(Cl)C5(Cl)C24Cl` (configuration not stated): the Potency entry in assay [1], in [2], in [3], in [4], in [5] and in assay [6] was “inactive” in each case. Also, the Potency entry in assay [7], in [8], in assay [9], in assay [16], in [10] and in assay [11] was “inactive” each time. Further, the Potency entry in [12], in [13], in assay [14] and in [15] was “inactive” throughout.

As to `COP(=O)(OC)O/C(=C\Cl)c1cc(Cl)c(Cl)cc1Cl`, the Potency result in [1], in [2], in assay [5], in assay [6], in assay [7] and in assay [8] was “inactive” throughout. Further, the Potency result in assay [9], in assay [16], in [11], in assay [12], in assay [13] and in [15] was “inactive” throughout. Besides, the Potency in assay [3] is 68.6 µM (active).
